In PubChem BioAssay AID1159580 (chemical genetic matrix, 2015):
Values joined by “and” are separate entries in the source; they are usually repeats but may differ in a detail not shown here. Equal values may be shown once. Screen size: about 5,500 compounds; about 2,000 (36%) were called active. Another 18% or so got no clear call; they are omitted. No stated cut-off is given here; in the data, active means normalized growth mostly below about 0.91 (no sharp cut-off); inconclusive means no clear call, values can overlap the other calls; inactive means mostly above about 0.92. This is one part of the list.

Experiment: chemical genetic growth profiling, strain panel (AID 1159580);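 further: tested at 20 µM; growth read once vehicle control cultures reached saturation at 30 °C; 1 = growth at the plate median or of vehicle wells; lower values mean less growth of the strain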
Conditions: S. cerevisiae deletion strains, growth OD
[1] = locus YDR150W, strain NUM1, hits give low values
[2] = locus YMR307W, strain GAS1, hits give low values
[3] = locus YNL322C, strain KRE1, hits give low values

Measured: normalized growth

NC(N)=NCc1cccc(I)c1
inactive: locus YAL040C, strain CLN3, hits give low values 0.995 | locus YCL061C, strain MRC1 (second series), hits give low values 0.991 | [1] 1.01 | locus YDR363W, strain ESC2, hits give low values 1 | locus YER002W, strain NOP16, hits give low values 1 | [2] 0.997 | locus YNL128W, strain TEP1, hits give low values 1.02 | locus YNL175C, strain NOP13, hits give low values 1.01 | locus YNL197C, strain WHI3, hits give low values 0.987 | locus YNL224C, strain SQS1, hits give low values 1.01 | [3] 0.982 | locus YOR083W, strain WHI5 (second series), hits give low values 0.99 | locus YPL055C, strain LGE1, hits give low values 1.02

C=C(C)C1Cc2c(ccc3c(=O)c4c(oc23)COc2cc(OC)c(OC)cc2-4)O1 (centres undefined)
inactive: locus YAL021C, strain ccr4, hits give low values 1.01 | locus YAL026C, strain drs2, hits give low values 0.999 | locus YAL030W, strain snc1, hits give low values 0.987 | locus YBL061C, strain skt5, hits give low values 0.999 | locus YBR009C, strain hhf1, hits give low values 1 | locus YBR021W, strain FUR4, hits give low values 1.05 | locus YBR023C, strain chs3, hits give low values 0.998 | locus YBR171W, strain sec66, hits give low values 0.99 | locus YBR229C, strain ROT2, hits give low values 1 | locus YBR231C, strain swc5, hits give low values 1.01 | locus YBR279W, strain paf1, hits give low values 1 | locus YCL011C, strain gbp2, hits give low values 0.989 | locus YCL016C, strain dcc1, hits give low values 0.995 | locus YCL029C, strain bik1, hits give low values 1 | locus YCL061C, strain MRC1, hits give low values 0.996 | locus YCL069W, strain vba3, hits give low values 0.999 | locus YCR088W, strain abp1, hits give low values 0.996 | locus YDL005C, strain med2, hits give low values 0.997 | locus YDL035C, strain GPR1, hits give low values 1.04 | locus YDL040C, strain nat1, hits give low values 0.991 | locus YDL074C, strain BRE1, hits give low values 1.04 | locus YDL101C, strain DUN1, hits give low values 0.994 | locus YDL134C, strain PPH21, hits give low values 1.01 | locus YDL185W, strain tfp1, hits give low values 0.956 | locus YDL192W, strain arf1, hits give low values 1.03 | locus YDR001C, strain nth1, hits give low values 1 | locus YDR069C, strain doa4, hits give low values 1 | locus YDR101C, strain arx1, hits give low values 1.04 | locus YDR137W, strain rgp1, hits give low values 0.926 | [1] 0.989 | locus YDR159W, strain sac3, hits give low values 1.01 | locus YDR162C, strain NBP2, hits give low values 1.04 | locus YDR195W, strain ref2 0.998 | locus YDR297W, strain sur2, hits give low values 0.995 | locus YDR318W, strain mcm21, hits give low values 1.01 | locus YDR334W, strain swr1, hits give low values 0.982 | locus YDR335W, strain msn5, hits give low values 1 | locus YDR388W, hits give low values 0.997 | locus YDR392W, strain spt3, hits give low values 0.982 | locus YDR502C, strain sam2, hits give low values 1.01 | locus YEL003W, strain gim4, hits give low values 0.991 | locus YEL037C, strain rad23, hits give low values 0.997 | locus YEL061C, strain CIN8 (second series), hits give low values 1 | locus YEL061C, strain CIN8, hits give low values 1 | locus YER015W, strain faa2, hits give low values 1 | locus YER016W, strain bim1, hits give low values 0.994 | locus YER110C, hits give low values 1 | locus YER111C, strain swi4, hits give low values 1.01 | locus YER155C, strain BEM2 (second series), hits give low values 1.01 | locus YER155C, strain BEM2, hits give low values 0.99 | locus YER167W, strain BCK2, hits give low values 0.988 | locus YFR010W, strain ubp6, hits give low values 0.988 | locus YGL078C, strain dbp3, hits give low values 0.987 | locus YGL086W, strain mad1, hits give low values 0.995 | locus YGL167C, strain pmr1, hits give low values 1.01 | locus YGL173C, strain kem1, hits give low values 0.996 | locus YGL227W, strain vid30, hits give low values 1.01 | locus YGL240W, strain doc1, hits give low values 1.01 | locus YGL248W, strain PDE1, hits give low values 0.999 | locus YGL253W, strain hxk2, hits give low values 1 | locus YGR135W, strain pre9, hits give low values 0.983 | locus YGR229C, strain SMI1, hits give low values 0.988 | locus YGR252W, strain gcn5, hits give low values 1.06 | locus YHR013C, strain ard1, hits give low values 1.01 | locus YHR027C, strain rpn1, hits give low values 0.99 | locus YHR030C, strain SLT2, hits give low values 0.973 and 1.01 | locus YHR079C, strain IRE1 (second series), hits give low values 1 | locus YHR079C, strain IRE1, hits give low values 1.06 | locus YHR094C, strain hxt1, hits give low values 0.979 | locus YHR129C, strain ARP1, hits give low values 1.01 | locus YHR142W, strain chs7, hits give low values 1.01 | locus YHR200W, strain rpn10, hits give low values 1.01 | locus YIL066C, strain RNR3, hits give low values 1 | locus YIL073C, strain SPO22, hits give low values 0.927 | locus YIL125W, strain kgd1, hits give low values 0.998 | locus YIR030C, strain dcg1, hits give low values 0.999 | locus YJL092W, strain hpr5, hits give low values 0.993 | locus YJL095W, strain BCK1 (second series), hits give low values 0.998 | locus YJL095W, strain BCK1, hits give low values 1.03 and 1.01 | locus YJL115W, strain asf1, hits give low values 0.974 | locus YJL129C, strain trk1, hits give low values 0.993 | locus YJL134W, strain LCB3, hits give low values 0.998 | locus YJL154C, strain vps35, hits give low values 0.99 | locus YJL164C, strain tpk1, hits give low values 1 | locus YJL166W, strain qcr8, hits give low values 1.01 | locus YJL168C, strain set2, hits give low values 0.998 | locus YJL187C, strain SWE1 (second series), hits give low values 0.995 | locus YJL187C, strain SWE1, hits give low values 1.01 | locus YJR043C, strain POL32, hits give low values 1.04 | locus YJR066W, strain TOR1, hits give low values 0.986 | locus YKL009W, strain mrt4, hits give low values 1 | locus YKL068W, hits give low values 0.982 | locus YKL085W, strain MDH1 (second series), hits give low values 0.997 | locus YKL085W, strain MDH1, hits give low values 0.997 | locus YKL160W, strain elf1, hits give low values 1.01 | locus YKL190W, strain CNB1, hits give low values 0.992 | locus YKR001C, strain vps1, hits give low values 1.03 | locus YKR026C, strain gcn3, hits give low values 0.999 | locus YKR091W, strain srl3, hits give low values 0.999 | locus YLL001W, strain dnm1, hits give low values 0.995 | locus YLL026W, hits give low values 0.993 | locus YLL041C, strain sdh2, hits give low values 0.978 | locus YLR027C, strain aat2, hits give low values 0.986 | locus YLR039C, strain RIC1, hits give low values 0.99 | locus YLR058C, strain SHM2, hits give low values 1.02 | locus YLR102C, strain apc9, hits give low values 0.993 | locus YLR113W, strain HOG1, hits give low values 0.992 | locus YLR221C, strain rsa3, hits give low values 1 | locus YLR258W, strain gsy2, hits give low values 0.991 | locus YLR262C, strain YPT6 (second series), hits give low values 1 | locus YLR262C, strain YPT6, hits give low values 0.969 | locus YLR268W, strain sec22, hits give low values 1.04 | locus YLR320W, strain mms22, hits give low values 1.02 | locus YLR330W, strain CHS5, hits give low values 1 | locus YLR342W, strain FKS1 (second series), hits give low values 1.06 | locus YLR342W, strain FKS1, hits give low values 1 | locus YLR357W, strain rsc2, hits give low values 1.02 | locus YLR370C, strain arc18, hits give low values 1.01 | locus YLR371W, strain rom2, hits give low values 0.98 | locus YLR384C, strain iki3, hits give low values 1 | locus YLR418C, strain cdc73, hits give low values 1.05 | locus YML016C, strain PPZ1, hits give low values 0.999 | locus YML032C, strain rad52, hits give low values 1.01 | locus YML120C, strain ndi1, hits give low values 1.01 | locus YML124C, strain tub3, hits give low values 0.992 | locus YMR058W, strain fet3, hits give low values 1 | locus YMR078C, strain ctf18, hits give low values 0.998 | locus YMR125W, strain sto1, hits give low values 0.998 | locus YMR129W, hits give low values 0.996 | locus YMR205C, strain PFK2, hits give low values 1.02 | locus YMR223W, strain ubp8, hits give low values 1.01 | locus YMR231W, strain pep5, hits give low values 0.996 | [2] 1.18 | locus YNL067W, strain RPL9B, hits give low values 0.984 | locus YNL071W, strain lat1, hits give low values 0.981 | locus YNL153C, strain GIM3, hits give low values 0.991 | locus YNL183C, strain NPR1, hits give low values 0.988 | locus YNL209W, strain ssb2, hits give low values 0.999 | locus YNL233W, strain BNI4, hits give low values 1.03 | locus YNL248C, strain rpa49, hits give low values 0.991 | locus YNL250W, strain rad50, hits give low values 0.962 | locus YNL271C, strain bni1, hits give low values 0.99 | locus YNL298W, strain CLA4, hits give low values 1 | locus YNL307C, strain MCK1, hits give low values 0.993 | locus YNL322C, strain KRE1 (second series), hits give low values 1 | [3] 0.999 | locus YNR049C, strain mso1, hits give low values 1 | locus YNR052C, strain pop2, hits give low values 0.991 | locus YOL012C, strain htz1 1.59 | locus YOL147C, strain pex11, hits give low values 0.992 | locus YOR001W, strain rrp6, hits give low values 0.99 | locus YOR061W, strain CKA2, hits give low values 1 | locus YOR069W, strain VPS5, hits give low values 0.996 | locus YOR070C, strain gyp1, hits give low values 0.99 | locus YOR080W, strain dia2, hits give low values 1 | locus YOR083W, strain WHI5, hits give low values 1.01 | locus YOR106W, strain vam3, hits give low values 1.02 | locus YOR136W, strain idh2, hits give low values 1 | locus YOR144C, strain elg1, hits give low values 0.999 | locus YOR184W, strain ser1, hits give low values 1.07 | locus YOR231W, strain MKK1, hits give low values 1.03 | locus YOR265W, strain rbl2, hits give low values 0.993 | locus YOR270C, strain vph1, hits give low values 1 | locus YOR290C, strain snf2, hits give low values 0.998 | locus YOR316C, strain cot1, hits give low values 0.982 | locus YPL051W, strain arl3, hits give low values 1.01 | locus YPL078C, strain atp4, hits give low values 1.01 | locus YPL106C, strain sse1, hits give low values 0.992 | locus YPL240C, strain hsp82, hits give low values 0.976 | locus YPL241C, strain CIN2, hits give low values 0.991 | locus YPL256C, strain CLN2, hits give low values 1.03 | locus YPR119W, strain clb2, hits give low values 0.988 | locus YPR141C, strain kar3, hits give low values 0.974 | locus YPR163C, strain tif3, hits give low values 0.974 | locus YPR167C, strain met16, hits give low values 1.01 | strain wtn01, hits give low values 1.03
